Compounds with a hit are over-represented: about 3% of the library has one in this group of screens.
HIF-2a inh – HIF-2a reporter inhibitors, primary screen, luminescence, 786-0 RCC cells; 786-0 RCC cells HIF-2a reporter, luciferase luminescence, overnight; inhibition, % at 18.8 µM; 360,000 tested, 0.72% active; AID 624352, 2012;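 active = inhibition of the luminescence signal of 40% or more relative to plate controls, in a single-dose primary screen at 18.75 µM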
Peg3 prom inh – Peg3 promoter-driven luciferase inhibitors, primary screen, cell-based, HeLa, luciferase luminescence | inhibition, % at 20 µM | 360,000 tested, 1.7% active | AID 588405, 2011 | HeLa PEG-Prom luciferase reporter, overnight;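 active = inhibition of at least 50% at 20 µM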
TRPM1 prom inh – inhibitors of MITF-dependent TRPM1 promoter reporter, primary screen, cell-based, SK-MEL-5, single point, luciferase. SK-MEL-5 TRPM1 promoter luciferase, 24 h. inhibition, % at 12.5 µM. 330,000 tested, 0.83% active. AID 488899, 2010;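 active = mean inhibition across replicates of 60% or more, whatever share of single replicates reaches that level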
CF NFkB inh – inhibitors of PAF-induced NF-kB signaling, primary screen, cell-based, GFP fluorescence, uHTS | inhibition, % at 5 µM | 360,000 tested, 0.86% active | KKLEB NF-kB-GFP reporter, GFP fluorescence overnight | AID 588850, 2011;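 active = at least 50% inhibition at 5 µM, scaled per plate between neutral and stimulator controls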;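 also: PAF is a Pseudomonas aeruginosa culture filtrate used as stimulus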
KKLEB cytotox – cytotoxicity in KKLEB CF airway cells, primary screen, cytotoxicity control for CF NF-kB inhibitor project, cell-based, uHTS, fluorescence assay plates; KKLEB CF airway cells viability, ATPlite luminescence, overnight; active compounds read low; cells stimulated with P. aeruginosa culture filtrate; activity change (cytotoxicity), % at 5 µM; 360,000 tested, 0.36% active;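 active = corrected activity change at or below -50% at 5 µM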
ABHD5 PLIN5 PPI – ABHD5-PLIN5 interaction inhibitors, primary screen, cell lysate, split luciferase complementation, luminescence; Split G. princeps luciferase complementation, 4 h; Perilipin-5 (Homo sapiens) + 1-acylglycerol-3-phosphate O-acyltransferase ABHD5 (Homo …; 360,000 tested, 0.78% active; inhibition, % at 4 µM;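 active = inhibition above the mean inhibition across every tested compound plus 3 SD, cut at about 22% in these data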
CF NFkB inh conf – inhibitors of PAF-induced NF-kB signaling, retest, confirmation, cell-based, GFP fluorescence, single concentration; shares compounds with CF NFkB inh; KKLEB CF airway cells, overnight; inhibition, % at 5 µM; 1,300 tested, 64% active; in the data active = inhibition above about 40%;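 also: stimulus PAF is a Pseudomonas aeruginosa filtrate and not platelet activating factor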
A number is an active result; – = inactive; · = no result given.

SMILES	HIF-2a inh	Peg3 prom inh	TRPM1 prom inh	CF NFkB inh	KKLEB cytotox	ABHD5 PLIN5 PPI	CF NFkB inh conf
Clc1nc(Cl)c2ncn(-c3ccccc3)c2n1	–	81	–	76	–	–	–
COc1ccc(-c2nn(-c3ccccc3)cc2/C=N/NC(=O)c2cccc(S(=O)(=O)Nc3ccccc3OC)c2)cc1	–	–	–	–	–	–	·
Cc1onc(-c2c(F)cccc2Cl)c1C(=O)Nc1cc(S(=O)(=O)N2CCCCC2)ccc1O	–	–	–	56	–	–	48
c1cnc2ccc(-n3ccnc3)cc2c1	–	–	·	55.2	–	–	48.7
CC(=O)Oc1ccc(OC(C)=O)c(SCCCCCCl)c1	–	–	–	58	–	–	–
S=C(NCCc1ccc(Cl)cc1)NC1CC1	–	–	–	–	–	–	·
O=[N+]([O-])c1ccc(CSc2ccc(S(=O)(=O)N3CCCCC3)cn2)cc1	–	–	–	–	–	–	·
O=[N+]([O-])c1ccc(-n2nnnc2-c2ccccc2)c([N+](=O)[O-])c1	–	–	97.5	68.5	–	–	–
COc1ccc(CNCCC(c2ccc(OC)cc2)c2ccccc2OC)cc1 (stereo not given)	–	–	–	–	–	–	·
Cc1ccc(NC(=O)c2ccc(F)cc2F)cc1NS(C)(=O)=O	–	–	·	–	–	–	·
Clc1ccc(CSc2nnc(-c3ccc4c(c3)OCO4)o2)cc1	–	–	–	–	–	–	·
Cc1ccc(N2CCC(N3CCN(C)C(CCO)C3)CC2)cc1 (stereo not given)	–	–	–	–	–	–	·
N#C/C(=C/c1ccc(CNC(=O)C(=O)Nc2cc(Cl)cc(Cl)c2)o1)C(=O)NCc1cccnc1	–	92	–	54	–	–	45
O=C(Nc1ccc2oc(-c3ccncc3)nc2c1)c1cccs1	–	–	–	–	–	–	·
CCOC(=O)c1c(NC(=O)COc2ccccc2C#N)sc2c1CC(C)(C)NC2(C)C	–	–	–	–	–	–	·
CCc1c(C)nc2ccc(Br)cc2c1SCCC#N	–	–	–	73.2	–	–	89.2
CN(Cc1ccco1)c1ncnc2ccc(-c3ccoc3)cc12	–	–	–	66	–	–	56
O=[N+]([O-])c1ccc(Oc2ccc(F)cc2)c2ccncc12	–	–	–	59.0	–	–	62.6
Oc1ccc(CCNc2ncnc3ccc(Cl)cc23)cc1	–	–	–	70.2	–	–	89.4
S=c1sc2c(Cl)ncnc2n1-c1ccccc1	84	112	70	78	–	–	–
Cc1c(Cl)cccc1NC(=O)CSc1nc2ncc(Cl)cc2[nH]1	–	–	–	62.5	–	–	51.1
O=C1C=CC(=O)N1c1ccccn1	–	–	–	–	–	–	·
Cc1cc(=O)[nH]c(N/N=C/c2ccccn2)n1	–	–	–	–	–	–	·
CCOC(=O)/C=C/C(=O)Nc1cc(S(=O)(=O)Nc2ccc(OC)cc2)ccc1N1CCOCC1	–	–	–	63	–	22	–
CCN(CC)S(=O)(=O)c1ccc2c(c1)nc(CCC(=O)Nc1ccc(N3CCOCC3)cc1)n2C	–	–	–	–	–	–	·
Cc1c(NC(=O)C(C)OC(=O)c2ccc([N+](=O)[O-])cc2Cl)c(=O)n(-c2ccccc2)n1C (stereo not given)	–	–	–	–	–	–	·
CC(=O)c1ccc(Nc2ncnc3ccc(Br)cc23)cc1	–	–	·	60	–	–	46
COc1ccc2[nH]c(=O)c(CN(Cc3nnnn3Cc3ccco3)C3CCCCC3)cc2c1	–	–	–	–	–	–	·
